Source: PubChem BioAssay (National Center for Advancing Translational Sciences (NCATS))
The list is not random: actives were taken first. Their share in the collection is about 1.3%.
RXFP1 antag = qHTS Assay for Antagonists of the Relaxin Receptor RXFP1. AID 1259400, 2018. 350,000 compounds, 0.59% hits. HEK293-RXFP1, relaxin-stimulated cAMP HTRF, 30 min; hits give low values. activity change, negative = inhibition, % at 57.5 µM. Relaxin receptor 1 (Homo sapiens), Q9HBX9;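 active = activity change of -60% or lower, but not beyond a set lower limit; inconclusive = change between -60% and -40%, or beyond the set limit; inactive = change above -40%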
Target sequence (Q9HBX9 whole entry, looked up): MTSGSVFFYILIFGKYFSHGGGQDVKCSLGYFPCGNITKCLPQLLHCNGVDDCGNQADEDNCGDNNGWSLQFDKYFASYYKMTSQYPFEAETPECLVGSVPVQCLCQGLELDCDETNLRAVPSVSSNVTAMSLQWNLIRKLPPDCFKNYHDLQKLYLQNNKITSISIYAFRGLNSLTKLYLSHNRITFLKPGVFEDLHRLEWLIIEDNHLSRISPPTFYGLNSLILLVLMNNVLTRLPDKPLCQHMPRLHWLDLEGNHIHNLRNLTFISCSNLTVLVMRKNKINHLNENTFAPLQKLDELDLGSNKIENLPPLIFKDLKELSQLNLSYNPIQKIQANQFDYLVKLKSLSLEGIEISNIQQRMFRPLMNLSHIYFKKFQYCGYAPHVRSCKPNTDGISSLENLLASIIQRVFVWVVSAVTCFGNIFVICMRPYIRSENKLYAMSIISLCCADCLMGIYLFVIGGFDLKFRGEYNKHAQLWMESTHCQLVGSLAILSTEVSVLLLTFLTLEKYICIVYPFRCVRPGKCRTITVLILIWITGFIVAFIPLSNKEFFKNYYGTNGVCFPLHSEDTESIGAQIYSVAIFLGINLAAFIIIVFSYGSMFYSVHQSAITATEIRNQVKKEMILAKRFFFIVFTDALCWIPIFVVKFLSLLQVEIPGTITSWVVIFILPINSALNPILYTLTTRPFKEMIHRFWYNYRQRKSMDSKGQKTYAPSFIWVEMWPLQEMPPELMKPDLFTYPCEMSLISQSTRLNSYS
gsp antagonist = qHTS for Antagonists of gsp, the Etiologic Mutation Responsible for Fibrous Dysplasia/McCune-Albright Syndrome: qHTS | gsp-mutant cells, cAMP HTRF, 30 min | Potency, µM (top dose mostly 76.9 µM), most hits filed as inhibitors | 340,000 compounds, 0.4% hits; calls by dose curve; cell line not stated here;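 also: intracellular cAMP measured with PDE inhibitor Ro 20-1724 present during compound exposure; nearly all actives have a fitted effect of over 65% in size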
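HTRF cAMP measurement after 30 min RT detection following 30 min, 37C compound treatment alongside […] (added as 300 uM solution) in G418-selected cells seeded at 2000/well and grown 16–24 h.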
gsp ag = qHTS for Agonist of gsp, the Etiologic Mutation Responsible for Fibrous Dysplasia/McCune-Albright Syndrome: qHTS; gsp mutant cells, cAMP HTRF, 30 min; Potency, µM (doses to about 76.9 µM), actives largely listed as activators; 340,000 compounds, 0.13% hits; AID 624287, 2012; active = well fitted activation curve with a large enough effect; inconclusive = small, poorly fitted or top-dose-only effect, or another doubt; inactive = no such curve, though single readings can be large or run the other way; cell line not stated here;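 also: phosphodiesterase inhibitor Ro 20-1724 added with compounds to block cAMP breakdown; nearly all actives have a fitted effect of over 60% in size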
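Cells stably selected in G418 were plated at 2000/well, grown 16-24 hr, then given compounds in DMSO with the PDE inhibitor […] (300 uM solution added) for 30 min at 37C; cAMP was read by HTRF.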
Akt phos inh = HTS Assay for Inhibitors of Akt Phophorylation: Primary Screen. activity change, % for hits at 50 µM. Neuro2A IGF-stimulated pAkt S473 HTRF, 20 min; hits give low values. 360,000 compounds, 0.32% hits. AID 651550, 2012; in the data active = activity change below about -80%; inconclusive = mostly about -51% to -80%
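Neuro2A cells (4,500/well, DMEM with 0.5% FBS) were treated with compound at a single 50 µM final concentration, stimulated with 6 nM IGF for 20 min at 37 °C, and lysed. Phospho-Akt Ser473 was read by HTRF as 665/615 ratio ×10^4.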
RXFP1 ag = qHTS Assay for Agonists of the Relaxin Receptor RXFP1; Relaxin receptor 1 (Homo sapiens), Q9HBX9; HEK293T-RXFP1 cAMP TR-FRET, 30 min; response scale: percent of porcine relaxin response, buffer zero; Potency, µM (highest dose often 57.5 µM), actives largely listed as activators; 370,000 compounds, 0.3% hits; AID 2676, 2010; active = well fitted activation curve with a large enough effect; inconclusive = small, poorly fitted or top-dose-only effect; also: nearly all actives have a fitted effect of over 60% in size
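Agonist response is measured as cAMP accumulation in an RXFP1-transfected HEK293T line under PDE4 inhibition. Values are scaled between buffer-only and 29 nM porcine relaxin, and EC50s come from standard Hill equation fits.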
Of the large screens only hits and unclear results are named; the others gave an inactive call.

COc1ccc(/C=C\c2onc(C)c2S(=O)(=O)N2CCC(C(=O)Nc3ccc(F)cc3F)CC2)cc1	none (no result: gsp antagonist, gsp ag, Akt phos inh)
COc1ccc(CCNc2ncnc3c2oc2ccccc23)cc1OC	gsp antagonist inconclusive, gsp ag inconclusive
COc1ccc(S(=O)(=O)N2c3ccc(Cl)cc3[C@@](O)(c3ccccc3Cl)[C@H]2C(=O)N2CCC[C@@H]2C(N)=O)cc1OC	none (no result: gsp antagonist, gsp ag, Akt phos inh, RXFP1 ag)
COC(=O)c1oc2ccc(Br)cc2c1NC(=O)CN1CCN(C)CC1	Akt phos inh -115% (no result: RXFP1 ag)
Cc1cc(C)c2c(n1)nn1c(C)c(CCC(=O)Nc3cccc(C)c3C)c(C)nc21	none (no result: gsp antagonist, gsp ag, Akt phos inh)
CCOC(=O)c1c(C)nc2sc3c(=O)n(-c4ccc(OC)cc4)cnc3c2c1-c1ccc(OC)cc1	Akt phos inh -111%
COc1ccc(NC(=O)CCn2c(=S)[nH]c3ccccc3c2=O)cc1OC	RXFP1 antag -73.7, gsp ag inconclusive
N#CC(C#N)=C1C=CC=CN1/C(=C\c1ccco1)C(=O)c1ccc(Br)cc1	RXFP1 antag inconclusive
Cc1ccc(CN2CCCn3nc(C(=O)NCCc4ccc(Cl)cc4)cc3C2=O)cc1	none (no result: gsp antagonist, gsp ag, Akt phos inh)
CCOc1ccc(NC(=O)CN2CCN(CC(=O)Nc3ccc(F)cc3)CC2)cc1	Akt phos inh -117%
CCN(CC)S(=O)(=O)c1cccc(C(=O)Nc2ccc(Cl)cn2)c1	gsp antagonist inconclusive, gsp ag inconclusive
CC1=NOC(=O)/C1=C\c1ccc(-c2ccccc2Br)o1	gsp ag 16µM, RXFP1 ag 18µM
COc1cccc(NC(=O)c2oc3ccc(S(=O)(=O)N(C)C4CCCCC4)cc3c2C)c1	none (no result: gsp antagonist, gsp ag, Akt phos inh)
CCOc1ccc(/C=C2\SC(=S)NC2=O)cc1OC	RXFP1 antag -73, gsp antagonist inconclusive
O=C(/C=C/Nc1ccc(OC(F)(F)F)cc1)C(F)(F)F	Akt phos inh -127%
O=C(Nc1cccc(-c2cnc3ccccc3n2)c1)C1CC(=O)N(c2ccccc2)C1 (stereo not given)	RXFP1 antag -73, gsp antagonist inconclusive
CCOC(=O)C1=C(N)Oc2ccc3ccccc3c2C1c1cccnc1 (stereo not given)	gsp antagonist 32µM
O=C(NOCC1CC1)c1ccc(F)c(F)c1Nc1ccc(I)cc1Cl	none (no result: gsp antagonist, gsp ag, Akt phos inh, RXFP1 ag)
COC(=O)C1=C(C)N(Cc2ccccc2)C(=NCc2ccco2)N[C@H]1c1ccc(Br)cc1	none (no result: RXFP1 antag, gsp antagonist, gsp ag, Akt phos inh)
O=C(NC(Nc1nc2ccc([N+](=O)[O-])cc2s1)(C(F)(F)F)C(F)(F)F)c1cccnc1	gsp antagonist 35µM, gsp ag inconclusive
Cc1ccccc1C(=O)N1CCN(c2ccc(NC(=O)c3ccc4c(c3)OCCO4)cc2)CC1	RXFP1 antag inconclusive, gsp antagonist 35µM
CC(C)(C)OC(=O)NCCCCCc1nnc(SCC(=O)Nc2cccc(Cl)c2)o1	gsp antagonist 35µM
COc1cccc(NC(=O)CSc2nnc(Cc3cccs3)n2-c2ccc(C)cc2)c1	gsp antagonist inconclusive (no result: Akt phos inh)
O=Cc1cc(Cl)ccc1OCCN1CCC(Cc2ccccc2)CC1	RXFP1 antag -109
Cc1ccc(OCCCC(=O)NCc2ccco2)cc1	none
COc1ccc2c(c1)[nH]c1c(N3CCN(Cc4ccc5c(c4)OCO5)CC3)ncnc12	gsp antagonist 39.8µM
COc1ccc(Cl)cc1NC(=O)c1ccc2c(c1)CCCN2S(C)(=O)=O	none (no result: gsp antagonist, gsp ag, Akt phos inh)
CCC1(c2ccccc2)SC(N)=NC1=O (stereo not given)	none (no result: RXFP1 ag)
CN(C)S(=O)(=O)c1ccc(Cl)c(C(=O)OCC(=O)NC(=O)NC2CCCC2)c1	gsp antagonist 1µM
CCN(CC)S(=O)(=O)c1ccc(Cl)c(C(=O)Nc2nncs2)c1	Akt phos inh -103%
CCOc1ccc(CCNC(=O)CSc2n[nH]c(-c3ccccc3)n2)cc1OCC	none (no result: gsp antagonist, gsp ag, Akt phos inh)
CCN(CC)c1ccc(C(=O)NCc2ccc3c(c2)CCN3C(=O)c2ccc(F)cc2)cc1	none (no result: gsp antagonist, gsp ag, Akt phos inh)
CCn1c(Cc2ccccc2)nnc1SCC(=O)N1CCCC1=O	none
O=C(Nc1ccc(Cl)cc1)Nc1cccc2nsnc12	gsp antagonist 40µM
CC1(C)Cc2c(ccc3ccccc23)/C(=C/C(=O)N2CCCCC2)N1	RXFP1 antag inconclusive, gsp antagonist 35µM
Cc1ccc(SC(CC(=O)c2ccc(F)cc2)C(=O)O)cc1 (stereo not given)	none
O=C(CN1C(=O)c2ccccc2S1(=O)=O)NCc1c(F)cccc1F	none
COc1ccc(CCNc2nc(C)nc3c2oc2ccccc23)cc1OC	RXFP1 antag inconclusive, gsp antagonist 40µM
Cc1nc(-c2ccc(Cl)cc2)oc1COC(C)(C)C(=O)O	none (no result: gsp antagonist, gsp ag, Akt phos inh, RXFP1 ag)
CC1=C(C(=O)Nc2ccccc2)C(c2cccnc2)n2nc(SCc3ccccc3Cl)nc2N1 (stereo not given)	none (no result: RXFP1 antag, gsp antagonist, gsp ag, Akt phos inh)
CCOC(=O)C1CCCN(C(=O)c2cc(S(=O)(=O)N(C)C)ccc2N2CCCC2)C1 (stereo not given)	RXFP1 antag -71
COc1cc(/C=C2\SC(=Nc3ccccc3)N(CCc3c[nH]c4ccccc34)C2=O)ccc1OC(C)C(=O)O (stereo not given)	gsp antagonist 35µM
CC/C(=N\n1nnnc1Nc1ccccc1)c1ccccc1	Akt phos inh -113%
CCn1c(Cc2ccccc2)nnc1SCC(=O)N1CCCCC1	gsp ag inconclusive, Akt phos inh -106%
COc1cccc(-c2nc(SCC(=O)Nc3nc(-c4ccccc4)c(C)s3)[nH]c(=O)c2C#N)c1	RXFP1 antag -71
Cc1cccc(NC(=O)COc2ccc3c(c2)CCC3)n1	none
COc1ccc2cc(C#N)c(N3CCN(C(=O)c4ccccc4C)CC3)nc2c1	gsp antagonist 40µM
CCC(C)NS(=O)(=O)c1ccc(OCC(=O)Nc2ccc(F)cc2F)cc1 (stereo not given)	Akt phos inh -111%
CCOc1cc(S(=O)(=O)NCCc2ccc(OC)c(OC)c2)c(OCC)cc1-n1cnnn1	none
COc1ccc(N2C(=O)C(Cl)=C(N3CCN(Cc4ccccc4)CC3)C2=O)cc1	none
COc1cc2[nH]c(=S)nc(NCCc3ccc(S(N)(=O)=O)cc3)c2cc1OC	gsp ag 13µM, RXFP1 ag inconclusive
Cn1c2ccccc2c2cc(/C=N/NC(=O)c3cc(O)ccc3O)ccc21	RXFP1 antag -112
Cc1cccc(NC(=O)c2ccc3c(O)c(S(=O)(=O)c4ccccc4)c(=O)[nH]c3c2)c1C	none (no result: gsp antagonist, gsp ag, Akt phos inh)
O=C(NN1C(=O)c2ccccc2NC1c1ccc([N+](=O)[O-])o1)c1ccc([N+](=O)[O-])cc1 (stereo not given)	gsp ag 1.8µM, RXFP1 ag 2.8µM
Cc1ccc(Cl)cc1N1CCN(C(=O)C2CCN(S(=O)(=O)c3c(C)nn(C)c3C)CC2)CC1	gsp antagonist 39.8µM
